{"source": "the supplement of paper PMC3334620", "note": "In all, about 33,000 sequences were measured (“E-score (-0.5 to 0.5)”: median about -0.053, highest 2% from about 0.37 on). Only a selection was taken, and the highest values are over-represented in it overall.", "data": [{"biological_target": "Hap1 (UniProt P0CE41)", "sequence (P0CE41 whole entry, the tested form may be a part)": "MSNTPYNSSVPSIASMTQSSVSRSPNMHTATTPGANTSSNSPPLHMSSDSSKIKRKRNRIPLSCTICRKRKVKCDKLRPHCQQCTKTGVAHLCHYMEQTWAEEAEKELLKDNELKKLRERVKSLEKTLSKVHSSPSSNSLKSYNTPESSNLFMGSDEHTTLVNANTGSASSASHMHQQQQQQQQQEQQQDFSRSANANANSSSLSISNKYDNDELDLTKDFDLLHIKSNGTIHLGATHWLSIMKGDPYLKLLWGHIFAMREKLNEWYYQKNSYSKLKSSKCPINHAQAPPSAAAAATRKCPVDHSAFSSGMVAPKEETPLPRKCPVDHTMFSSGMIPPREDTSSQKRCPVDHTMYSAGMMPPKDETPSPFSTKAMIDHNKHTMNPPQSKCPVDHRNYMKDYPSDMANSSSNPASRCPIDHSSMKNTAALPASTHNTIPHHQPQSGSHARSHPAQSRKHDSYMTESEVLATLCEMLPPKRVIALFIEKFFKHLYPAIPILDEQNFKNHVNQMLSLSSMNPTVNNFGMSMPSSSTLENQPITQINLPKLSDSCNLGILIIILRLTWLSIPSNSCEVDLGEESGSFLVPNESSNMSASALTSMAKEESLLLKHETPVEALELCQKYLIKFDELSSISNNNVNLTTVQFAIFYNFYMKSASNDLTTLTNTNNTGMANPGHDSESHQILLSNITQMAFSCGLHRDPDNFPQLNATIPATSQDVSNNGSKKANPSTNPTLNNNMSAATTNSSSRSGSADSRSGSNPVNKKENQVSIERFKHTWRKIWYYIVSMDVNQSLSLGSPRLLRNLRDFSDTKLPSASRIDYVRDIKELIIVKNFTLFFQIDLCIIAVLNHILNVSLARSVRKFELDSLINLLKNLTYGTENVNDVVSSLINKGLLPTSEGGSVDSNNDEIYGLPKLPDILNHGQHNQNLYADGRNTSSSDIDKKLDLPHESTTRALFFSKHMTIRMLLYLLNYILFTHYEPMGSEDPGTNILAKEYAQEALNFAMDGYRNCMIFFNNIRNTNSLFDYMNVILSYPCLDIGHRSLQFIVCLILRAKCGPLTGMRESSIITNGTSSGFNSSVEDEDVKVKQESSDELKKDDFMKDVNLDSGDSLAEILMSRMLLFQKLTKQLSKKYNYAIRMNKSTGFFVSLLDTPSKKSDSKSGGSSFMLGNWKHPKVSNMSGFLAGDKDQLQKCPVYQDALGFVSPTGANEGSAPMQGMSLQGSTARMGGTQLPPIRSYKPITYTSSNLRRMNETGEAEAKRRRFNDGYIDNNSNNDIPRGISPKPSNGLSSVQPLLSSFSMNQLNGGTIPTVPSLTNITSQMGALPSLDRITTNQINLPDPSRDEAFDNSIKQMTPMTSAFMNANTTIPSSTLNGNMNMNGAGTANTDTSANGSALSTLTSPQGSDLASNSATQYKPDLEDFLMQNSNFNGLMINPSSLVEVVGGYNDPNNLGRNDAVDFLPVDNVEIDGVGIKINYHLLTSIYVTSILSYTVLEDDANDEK", "assay": "PBM E-score (8-mer binding enrichment) (E-score (-0.5 to 0.5)); higher = stronger / more preferred TF binding", "settings": "protein concentration: 200 nM; construct: GST-DNA-binding domain", "protocol": "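Universal 'all 10-mer' protein binding microarrays (Agilent AMADID 015681) probed with GST-tagged S. cerevisiae TFs (full-length or DBD) made by in vitro transcription/translation (PURExpress), about 100-200 nM. Bound TF was detected with fluorescent anti-GST. Each ungapped 8-mer (which stands for itself and its reverse complement) is scored by the PBM enrichment score (E-score), a modified Wilcoxon-Mann-Whitney statistic from -0.5 to +0.5, computed with the Universal PBM Analysis Suite. Scale: above 0.35 generally sequence-specific binding.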", "values": [{"sequence": "ACCGGTAC", "PBM E-score": 0.334}, {"sequence": "AACCTCGC", "PBM E-score": -0.0117}, {"sequence": "AGGAACTA", "PBM E-score": -0.0416}, {"sequence": "ACCGGAGA", "PBM E-score": 0.43}, {"sequence": "TCCGGTAA", "PBM E-score": 0.442}, {"sequence": "GATCCGAC", "PBM E-score": 0.273}, {"sequence": "ACCGCAAT", "PBM E-score": 0.239}, {"sequence": "AATCGCGC", "PBM E-score": 0.135}, {"sequence": "CACCGGAC", "PBM E-score": 0.417}, {"sequence": "CGGATCCC", "PBM E-score": 0.28}, {"sequence": "CTTGTCTC", "PBM E-score": -0.073}, {"sequence": "GTCCGTTA", "PBM E-score": 0.444}, {"sequence": "ACCCTGGC", "PBM E-score": -0.146}, {"sequence": "GAGAATGC", "PBM E-score": 0.0329}, {"sequence": "TAGGCTAA", "PBM E-score": -0.138}, {"sequence": "GGAGTTAA", "PBM E-score": 0.429}, {"sequence": "GGGCTTTA", "PBM E-score": 0.132}, {"sequence": "CGGCTAGC", "PBM E-score": 0.0611}, {"sequence": "ATCTCTCC", "PBM E-score": -0.0103}, {"sequence": "CCCCCCCC", "PBM E-score": -0.27}, {"sequence": "CCCGGAAC", "PBM E-score": 0.31}, {"sequence": "GGCCGGGA", "PBM E-score": 0.336}, {"sequence": "TACCGGTA", "PBM E-score": 0.441}, {"sequence": "GGCCGGCC", "PBM E-score": 0.367}, {"sequence": "GATTCGGA", "PBM E-score": 0.299}, {"sequence": "TCGGAGAA", "PBM E-score": 0.405}, {"sequence": "CTCGGCCC", "PBM E-score": 0.336}, {"sequence": "GGCATCGA", "PBM E-score": -0.206}, {"sequence": "ATCTCCCG", "PBM E-score": 0.263}, {"sequence": "GCGTTGAC", "PBM E-score": -0.207}, {"sequence": "AAAGCCGT", "PBM E-score": 0.322}, {"sequence": "TATCGGCA", "PBM E-score": 0.425}, {"sequence": "CCCGGCAG", "PBM E-score": 0.21}, {"sequence": "ACCGGATA", "PBM E-score": 0.359}, {"sequence": "ATACGGTG", "PBM E-score": 0.0257}, {"sequence": "TCCCCCGA", "PBM E-score": 0.393}, {"sequence": "AACCCGGA", "PBM E-score": 0.371}, {"sequence": "GACAGAGC", "PBM E-score": -0.162}, {"sequence": "ATTCGGAG", "PBM E-score": 0.299}, {"sequence": "GTCACCCA", "PBM E-score": -0.158}, {"sequence": "GCCCCGAA", "PBM E-score": 0.333}, {"sequence": "AACGGGTG", "PBM E-score": 0.29}, {"sequence": "AAAGAGCC", "PBM E-score": -0.12}, {"sequence": "CGGACCAG", "PBM E-score": 0.304}, {"sequence": "CGGCGCTC", "PBM E-score": 0.23}, {"sequence": "AGGTTCGA", "PBM E-score": -0.0833}, {"sequence": "ATACCCTA", "PBM E-score": -0.203}, {"sequence": "CTCTCGGA", "PBM E-score": 0.4}, {"sequence": "ACATCGGA", "PBM E-score": 0.265}, {"sequence": "CGGGTGAG", "PBM E-score": 0.201}, {"sequence": "AAACTCCA", "PBM E-score": -0.0578}, {"sequence": "ATCACGGA", "PBM E-score": 0.352}, {"sequence": "CTCGGAGA", "PBM E-score": 0.407}, {"sequence": "CGCCCGAA", "PBM E-score": 0.294}, {"sequence": "GCGGATTA", "PBM E-score": 0.189}, {"sequence": "CGAATTAC", "PBM E-score": 0.15}, {"sequence": "ACCGATAG", "PBM E-score": 0.373}, {"sequence": "CTATCGGC", "PBM E-score": 0.385}, {"sequence": "ACCGGTAA", "PBM E-score": 0.406}, {"sequence": "ATCGTCCC", "PBM E-score": 0.0149}, {"sequence": "CATGAGGA", "PBM E-score": -0.0511}, {"sequence": "ACATGTAG", "PBM E-score": -0.081}, {"sequence": "AATATCCA", "PBM E-score": 0.0415}, {"sequence": "GCCCCGGA", "PBM E-score": 0.391}, {"sequence": "AATCCAGT", "PBM E-score": 0.219}, {"sequence": "AGGATATC", "PBM E-score": 0.155}, {"sequence": "ACCACTTA", "PBM E-score": -0.00971}, {"sequence": "CCCCGAGC", "PBM E-score": 0.351}, {"sequence": "ATTTCACA", "PBM E-score": -0.131}, {"sequence": "GTCTCGGA", "PBM E-score": 0.358}, {"sequence": "GGATCGGA", "PBM E-score": 0.384}, {"sequence": "GTTCGGAA", "PBM E-score": 0.312}, {"sequence": "ACTCGGAC", "PBM E-score": 0.385}, {"sequence": "CGGATCTC", "PBM E-score": 0.279}, {"sequence": "CACGGACG", "PBM E-score": 0.331}, {"sequence": "AATCCCGG", "PBM E-score": 0.397}, {"sequence": "TCTCCGCA", "PBM E-score": 0.299}, {"sequence": "GATCGAAA", "PBM E-score": 0.121}, {"sequence": "AGAGTAGA", "PBM E-score": 0.0496}, {"sequence": "CCGCCGCA", "PBM E-score": 0.135}, {"sequence": "ACGAGCTA", "PBM E-score": -0.108}, {"sequence": "CCGAGCGG", "PBM E-score": 0.395}, {"sequence": "ATCGGCGG", "PBM E-score": 0.408}, {"sequence": "AGGGCATA", "PBM E-score": -0.102}, {"sequence": "ACCGATTA", "PBM E-score": 0.335}, {"sequence": "ATACTCCG", "PBM E-score": 0.407}, {"sequence": "ACTAGTTC", "PBM E-score": -0.0373}, {"sequence": "TATCGGGA", "PBM E-score": 0.393}, {"sequence": "TGGCAGAA", "PBM E-score": -0.0128}, {"sequence": "ATTTACCA", "PBM E-score": 0.0182}, {"sequence": "AACGGGCG", "PBM E-score": 0.246}, {"sequence": "GATATCGC", "PBM E-score": 0.304}, {"sequence": "TCCTCCGA", "PBM E-score": 0.308}, {"sequence": "ATTCGGGA", "PBM E-score": 0.197}, {"sequence": "CATCCGCC", "PBM E-score": 0.244}, {"sequence": "ACTAAAGG", "PBM E-score": -0.181}, {"sequence": "GGGATTTA", "PBM E-score": 0.327}, {"sequence": "CACCGGTC", "PBM E-score": 0.227}, {"sequence": "ATCCGCAT", "PBM E-score": 0.289}, {"sequence": "ATGCGGAA", "PBM E-score": 0.24}, {"sequence": "CGCCCGCA", "PBM E-score": 0.189}, {"sequence": "GCACCGGA", "PBM E-score": 0.353}, {"sequence": "CGCGGGAG", "PBM E-score": 0.0987}, {"sequence": "TTCCGCAA", "PBM E-score": 0.263}, {"sequence": "AGTCAGAT", "PBM E-score": -0.212}, {"sequence": "ATTGGTGA", "PBM E-score": -0.281}, {"sequence": "TGGTACAA", "PBM E-score": -0.376}, {"sequence": "ATGACCGC", "PBM E-score": 0.197}, {"sequence": "ACTGCCGA", "PBM E-score": 0.261}, {"sequence": "CAAATTGA", "PBM E-score": -0.173}, {"sequence": "ACCTTATC", "PBM E-score": 0.139}, {"sequence": "GGGCACCA", "PBM E-score": -0.0557}, {"sequence": "ATACCGTG", "PBM E-score": 0.0634}, {"sequence": "CTCGAAGA", "PBM E-score": -0.152}, {"sequence": "GCGTTGCA", "PBM E-score": 0.0308}, {"sequence": "ATGCCTTG", "PBM E-score": -0.2}, {"sequence": "AAGTCCAA", "PBM E-score": -0.00743}, {"sequence": "TGCCGACA", "PBM E-score": 0.223}, {"sequence": "ACCCGGAT", "PBM E-score": 0.322}, {"sequence": "ACCCATGC", "PBM E-score": -0.249}, {"sequence": "TTGCGCAA", "PBM E-score": -0.00107}, {"sequence": "GGACTTAA", "PBM E-score": 0.443}, {"sequence": "CCGGACCA", "PBM E-score": 0.372}, {"sequence": "AACGGTAA", "PBM E-score": 0.186}, {"sequence": "ATCGGCCC", "PBM E-score": 0.379}, {"sequence": "CTCCGGAG", "PBM E-score": 0.467}, {"sequence": "ATTCGGAC", "PBM E-score": 0.382}, {"sequence": "AAAGCCGA", "PBM E-score": 0.426}, {"sequence": "AAGCTCAA", "PBM E-score": -0.167}, {"sequence": "TTGCAAAA", "PBM E-score": -0.00902}, {"sequence": "CTGCCGGC", "PBM E-score": 0.322}, {"sequence": "GTCCTTCA", "PBM E-score": -0.162}, {"sequence": "ACCCGGTG", "PBM E-score": 0.249}, {"sequence": "CAGCCGGA", "PBM E-score": 0.33}, {"sequence": "CTGTGTCC", "PBM E-score": -0.0361}, {"sequence": "GCCCGGAC", "PBM E-score": 0.401}, {"sequence": "ATCGTCCG", "PBM E-score": 0.379}, {"sequence": "AATCCGAA", "PBM E-score": 0.366}, {"sequence": "AGGCCGAT", "PBM E-score": 0.327}, {"sequence": "CACCGGTG", "PBM E-score": 0.24}, {"sequence": "CGGCTGAC", "PBM E-score": 0.192}, {"sequence": "CGCAGGGC", "PBM E-score": -0.0256}, {"sequence": "GCCTGCAC", "PBM E-score": -0.137}, {"sequence": "GCTCGGAA", "PBM E-score": 0.335}, {"sequence": "GCGATACA", "PBM E-score": 0.0344}, {"sequence": "AGTTATCG", "PBM E-score": 0.382}, {"sequence": "CCGGTGTC", "PBM E-score": 0.301}, {"sequence": "TCCCGGGA", "PBM E-score": 0.392}, {"sequence": "CCGCCGAA", "PBM E-score": 0.38}, {"sequence": "ACCGAAGA", "PBM E-score": 0.207}, {"sequence": "CACTCGGG", "PBM E-score": 0.159}, {"sequence": "AACGCCGA", "PBM E-score": 0.447}, {"sequence": "CCCAACAG", "PBM E-score": -0.328}, {"sequence": "CTATAGGC", "PBM E-score": -0.0955}, {"sequence": "CAGTTTCA", "PBM E-score": -0.241}, {"sequence": "GTCGCGAC", "PBM E-score": 0.244}, {"sequence": "AACAAGGG", "PBM E-score": -0.0715}, {"sequence": "GCCGGAGC", "PBM E-score": 0.344}, {"sequence": "ACCGGACG", "PBM E-score": 0.421}, {"sequence": "CTATCGAG", "PBM E-score": -0.0625}, {"sequence": "GAGGCATA", "PBM E-score": 0.00364}, {"sequence": "GGAATTAC", "PBM E-score": 0.375}, {"sequence": "CACCGGAG", "PBM E-score": 0.341}, {"sequence": "CAATTCTG", "PBM E-score": -0.284}, {"sequence": "CTCGTAGC", "PBM E-score": -0.117}, {"sequence": "AACGGCCT", "PBM E-score": 0.074}, {"sequence": "CCCGGCCA", "PBM E-score": 0.291}, {"sequence": "ACTGGGGA", "PBM E-score": -0.016}, {"sequence": "GTCTCCGA", "PBM E-score": 0.332}, {"sequence": "AACTCGGA", "PBM E-score": 0.345}, {"sequence": "AGGCCGTA", "PBM E-score": 0.0497}, {"sequence": "TATCCCGA", "PBM E-score": 0.221}]}]}
